# Experimental data as given in the supplement of paper PMC12532568.
# Where a name gives a salt, the structure may show the parent alone.
# Tested on: Danio rerio larvae Tg(actc1b:ZsGreen-LC3), 3 dpf
# Assay: LC3 puncta relative area vs vehicle, with NH4Cl (autophagic flux) (log2 fold change); higher = more autophagy
# Settings: 10 µM; treatment time 16 h; NH4Cl: + 100 mM, 4 h
# Method: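 Transgenic Tg(actc1b:ZsGreen-map1lc3) zebrafish larvae (2 dpf) were treated for 16 h with Tocris library compounds at 10 µM (n = 12 larvae per compound). Skeletal-muscle LC3 puncta area relative to body area was measured by high-content confocal imaging before and after 4 h of 100 mM NH4Cl (autophagic flux), normalised to vehicle (DMSO), and reported as log2 fold change.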
row,SMILES,LC3 puncta (log2)
1,N=C(N)SCCc1c[nH]cn1 [Imetit dihydrobromide],0.713
2,CCN(CC)CCOc1ccc(Cc2ccccc2)cc1 [DPPE fumarate],0.857
3,CC[C@@H]1C(=O)OC[C@@H]1Cc1cncn1C [Pilocarpine hydrochloride],0.652
4,Fc1ccc(C(c2ccc(F)cc2)N2CCN(C/C=C/c3ccccc3)CC2)cc1 [Flunarizine dihydrochloride],0.536
5,CCN(CC)CCOC(=O)C1(c2ccc([N+](=O)[O-])cc2)CCCC1 [Nitrocaramiphen hydrochloride],0.825
6,O=C(O)c1cc(=O)c2ccccc2[nH]1 [Kynurenic acid],-0.156
7,NS(=O)(=O)c1cccc2c1c([N+](=O)[O-])cc1nc(O)c(O)nc12,0.16
8,OCCN(CCO)c1nc(N2CCCCC2)c2nc(N(CCO)CCO)nc(N3CCCCC3)c2n1 [Dipyridamole],-0.141
9,O=C(/C=C/c1ccc(O)c(O)c1)O[C@H](Cc1ccc(O)c(O)c1)C(=O)O [Rosmarinic acid],0.0251
10,CC(C)Oc1ccc2c(=O)c3cc(C(=O)O)ccc3oc2c1,0.814
11,CC(C)NC[C@H](O)COc1ccc(CC(N)=O)cc1 [(S)-(-)-Atenolol],0.611
12,CC12CC3CC(C)(C1)CC(N)(C3)C2 [Memantine hydrochloride],0.723
13,O=[N+]([O-])c1cccc2c(Br)[nH]nc12 [3-Bromo-7-nitroindazole],0.697
14,O=S(=O)(c1cccc2c(Cl)cccc12)N1CCCNCC1 [ML 9 hydrochloride],0.383
15,CCC(C)N(C)C(=O)c1cc2ccccc2c(-c2ccccc2Cl)n1 (stereo not given),0.363
16,O=C(O)C1=CCCNC1 [Guvacine hydrochloride],0.136
17,CCC1(c2ccccc2)C(=O)NCNC1=O [Primidone],0.792
18,CCCCCCN(CCCCCC)C(=O)Cc1c(-c2ccc(Cl)cc2)[nH]c2ccc(Cl)cc12,0.58
19,CC(CCc1ccc(O)cc1)NCCc1ccc(O)c(O)c1 (stereo not given) [Dobutamine hydrochloride],0.472
20,NC(=O)c1cccc(N)c1 [3-Aminobenzamide],0.645

row,SMILES,LC3 puncta (log2)
1,COc1cc2c(CCNC(C)=O)c[nH]c2cc1Cl [6-Chloromelatonin],0.198
2,CCc1nc(N)nc(N)c1-c1ccc(Cl)cc1 [Pyrimethamine],0.578
3,CC(N)(Cc1ccc(O)c(O)c1)C(=O)O (stereo not given),0.209
4,N[C@H](C(=O)O)c1ccc(C(=O)O)c(O)c1 [(S)-4-Carboxy-3-hydroxyphenylglycine],-0.0785
5,Cc1ccc2c(c1)c1c3n2CCNC3CCC1 (stereo not given) [Pirlindole mesylate],0.527
6,NC(C(=O)O)c1cc(O)cc(O)c1 (racemic),0.022
7,CC(C)CC(NC(=O)OCC1c2ccccc2-c2ccccc21)C(=O)O (stereo not given),0.569
8,CC1=NN(c2ccccc2)C(=O)C1 [Edaravone],0.405
9,Brc1c(NC2=NCCN2)ccc2nccnc12,0.713
10,COc1cc2nc(N3CCN(C(=O)c4ccco4)CC3)nc(N)c2cc1OC [Prazosin hydrochloride],0.478
11,O=[N+]([O-])c1cccc2cn[nH]c12 [7-Nitroindazole],0.507
12,Cc1ccc(/C(=C\CN2CCCC2)c2ccccn2)cc1 [trans-Triprolidine hydrochloride],-0.196
13,CC(CCCCC(=O)Nc1ccc(C(F)(F)F)cc1)NCCc1cnc[nH]1 (stereo not given) [HTMT dimaleate],0.469
14,C=C1C(=O)O[C@H]2[C@H]1CC/C(C)=C/CC[C@@]1(C)O[C@@H]21 [Parthenolide],0.46
15,O=C(NCCN1CCCCC1)c1ccc(I)cc1 [N-[2-(Piperidinylamino)ethyl]-4-iodobenzamide],0.448
16,COc1ccc(CCN(C)CCc2ccc(OC)c(OC)c2)cc1OC [YS-035 hydrochloride],0.374
17,c1ccc2oc(C3=NCCN3)cc2c1 [2-BFI hydrochloride],-0.32
18,"COC(=O)/C=C/c1cc(O)ccc1O [Methyl 2,5-dihydroxycinnamate]",0.332
19,CC(C)NCC(O)COc1cccc2ccccc12 (stereo not given) [Propranolol hydrochloride],1.08
20,CC(=O)N[C@@H](Cc1c[nH]c2ccccc12)C(=O)OCc1cc(C(F)(F)F)cc(C(F)(F)F)c1,0.108
